This passage reports z-score results from PubChem BioAssay.

Calls of active or inactive are those of the source.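 The calls were made as follows: active = z-score of at least 1.8 in each of two replicates, scored against plate mean and spread of sample wells; inactive = the rest.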

The assay is described as follows: galactose survival enhancers in mitochondrial complex I cybrids – cell-based, galactose medium, ATP luminescence, primary screen (AID 1645843).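 Also: positive z means more ATP and so rescue of galactose-driven cybrid death.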 The note with it: complex I mutant cybrid cells, 72 h, stronger effect = higher value.
Consider `Cc1cc(NC(=O)Cn2ccc(-c3ccsc3)n2)n(-c2ccccn2)n1`, for which the z-score is 1.83 (inactive). As to `Cc1cc(CN(C)Cc2ccc(-c3nc(C)c(C)c(=O)[nH]3)cc2)ccn1`, the z-score is -0.52 (inactive). The result for `COc1ccc(OC)c(-c2ncnc3sc(C)c(C)c23)c1` reads 0.645 (inactive); that for `O=C(Nc1n[nH]c(Cc2ccccc2)n1)N1CCN(C(=O)c2ccco2)CC1`, 2.72 (active); that for `OCCCCCNCC1(N2CCOCC2)CCCCCC1`, -0.47 (inactive). The result for `C=C1C2(C(=O)N3CCCC(COC)C3)CCC(C2)C1(C)C` (stereo not given) reads -0.525 (inactive); that for `CC(=O)c1c(C)nn(CC(=O)Nc2ccc(N3CCOCC3)cc2)c1C`, -0.6 (inactive); that for `O=C(Nc1nc(-c2ccccc2)ns1)N1CCN(C2CCCCC2)C(=O)C1`, -0.54 (inactive). The result for `CCC(CC)C(=O)N1CCC(n2cc(C(C)(C)O)nn2)CC1` reads 0.875 (inactive); that for `NCCCNC1CCN(c2ccc(-c3cccc(F)c3)cc2)CC1`, -1.31 (inactive). Consider `Cn1ccnc1-c1ccccc1C(=O)N1CCN(Cc2cccc(F)c2)CC1`, for which the z-score was 0.355 (inactive). The result for `CCCCCNC(=O)N1CCC2(CC1)Nc1ccccc1N(CC1CC1)C2=O` reads 0.705 (inactive); that for `O=C(CCC1CC1)Nc1ccnn1C1CCCCC1`, 0.01 (inactive); that for `O=C(c1ccc(-n2ccnc2)cc1)N1CCc2[nH]nc(-c3ccccc3)c2C1`, -1 (inactive).

Consider `CC1(C)C2(c3nc(Cc4c(F)cccc4Cl)no3)CC[C@@]1(C)C(=O)O2`, for which the z-score was -0.525 (inactive). As to `Cc1cc(Cl)cc2c(=O)n(C(C)Cn3cccn3)cnc12` (stereo not given), the z-score was -0.45 (inactive).

`CCCC(CCC)N[C@H](CO)Cc1ccccc1`: the z-score is -0.345 (inactive). The result for `CC(=O)c1ccccc1-c1ccc2ccccc2n1` reads -0.515 (inactive); that for `CCOC(=O)c1cc(C)nc(N2CCCC(c3nc(C(C)C)no3)C2)n1` (stereo not given), -0.54 (inactive); that for `Cc1ccc2c(C(=O)N3CCCC3)cc(-c3cnn(C(C)C)c3)nc2c1`, -0.36 (inactive). Consider `Cc1ccc2c(C(=O)N3CCC(C)(C)C3)cc(-c3cnn(C(C)C)c3)nc2c1`, for which the z-score is -0.01 (inactive).

As to `Cc1cccc2c(C(=O)N(C)C(C)C)cc(-c3cnc(C(C)(C)C)nc3)nc12`, the z-score was 2.35 (active). The result for `O=C(C1CCCCCC1)N1CCC(n2cc(C3CCCCC3)nn2)CC1` reads 2.69 (active). `COc1cccc(-n2cc(-c3ccnc(N(C)CCn4ccnc4)n3)cn2)c1`: the z-score was 1.84 (inactive). The result for `CCn1ncc2[nH]c(-c3cc(F)ccc3-n3cccn3)nc21` reads -0.185 (inactive); that for `CCC(CC)(CCC#N)CNC1CCOC(C)(C)C1` (stereo not given), -0.485 (inactive). `CCn1cc(-c2cc(C(=O)N3CCCCCC3)c3ccc(C)c(C)c3n2)cn1`: the z-score is 1.92 (active). The result for `COC(=O)c1nn(CC(=O)Nc2cnn(C)n2)c2ccccc12` reads 1.92 (inactive); that for `COc1cccc2ccc(-c3ccc(C(=O)N(C)C)cc3)nc12`, 1.37 (inactive). The result for `Cc1ccccc1-n1cc(-c2ccnc(NCc3nnc4n3CCCC4)n2)cn1` reads -0.305 (inactive). In the case of `Fc1cccc(-c2ccc(N3CCC(NC4CCNCC4)CC3)cc2)c1`, the z-score is -1.3 (inactive). The result for `CCCCc1cn(C2CCN(C3Cc4ccccc4C3)CC2)nn1` reads -0.33 (inactive); that for `CCCc1cn(C2CCN(C(=O)C(C)N3CCCC3)CC2)nn1` (stereo not given), -0.35 (inactive). Take `Cc1cccc2c(C(=O)N3CCC(C)(C)C3)cc(-c3cnc(C4CC4)nc3)nc12`: the z-score is 2.3 (active). Consider `CCCC1CCCN1Cc1ccccc1OC1(C(=O)O)CCCC1` (stereo not given), for which the z-score was -0.265 (inactive). For `CCCCn1cc(-c2cc(C(=O)N3CCCC3C)c3cccc(C)c3n2)cn1` (stereo not given), the z-score is 1.28 (inactive). The result for `CN(C)C(=O)c1cccnc1-c1ccc2ncccc2c1` reads -0.545 (inactive); that for `Cc1c(C(F)(F)F)nc(-c2ccc(CN(C)C)cc2)[nH]c1=O`, -0.555 (inactive). Regarding `Cc1nsc(NC(=O)NCc2cc(Cl)ccc2Cl)n1`, the z-score is -1.1 (inactive).

`CC(C)Cc1cn(C2CCN(C(=O)C3CCCCCC3)CC2)nn1`: the z-score is -0.435 (inactive).
